SW480 rerep: inducers of DNA re-replication in SW480 colon cancer cells. Potency, µM (titrated, usually from 46.1 µM), usual class: activators. SW480 DNA re-replication, Hoechst DNA content imaging, 48 h. actives 1.8% (n = 340,000); also: nearly all actives have a fitted effect of over 55% in size
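Hoechst fluorescence of nuclei (405 nm excitation, 500-530 nm emission) measured by plate-scanning imager after 48 hr compound exposure at 37 C; re-replication scored as increased number of nuclei with elevated intensity.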
KB-3-1 tox: kills parental KB-3-1 adenocarcinoma cells. KB-3-1 viability, CellTiter-Glo ATP luminescence, 72 h. Potency, µM (highest dose often 46.1 µM), actives largely listed as cytotoxic. actives 1.4% (n = 400,000); also: nearly all actives have a fitted effect of over 60% in size
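KB-3-1 cells, DMEM (no phenol red) + 10% FBS; compound by pin transfer, 72 h, 37 °C. Readout: CellTiter-Glo luminescence after 10 min. Data normalized, curve-fitted.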
ELG1 DNA repair: blocks ELG1-dependent DNA repair in HEK293T cells; AID 504467; Potency, µM (series often up to 46.1 µM), actives largely listed as inhibitors; actives 2.3% (n = 330,000); HEK293T ELG1-luciferase reporter, luminescence, 16 h; DNA damage induced by 5-fluorouridine; also: nearly all actives have a fitted effect of over 55% in size
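Luminescence from the luciferase reporter, measured 30 min after ONE-Glo reagent at room temperature, was the read-out. Beforehand, 2,000 cells per well were exposed for 16 hr at 37 °C to 5-fluorouridine together with compound or vehicle.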
MCF10A rerep: DNA re-replication induction in MCF 10a cells | MCF 10A DNA re-replication, Hoechst nuclear intensity, 48 h | Potency, µM (highest dose often 46.1 µM), usual class: activators | actives 2.9% (n = 350,000) | AID 624296; also: nearly all actives have a fitted effect of over 50% in size
KB-V1 MDR tox: KB-V1 MDR subline cytotoxicity; KB-V1 MDR cells viability, CellTiter-Glo, 72 h; Potency, µM (series often up to 46.1 µM), usual class: cytotoxic; actives 3.4% (n = 400,000); AID 1347076; also: nearly all actives have a fitted effect of over 60% in size
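KB-V1, DMEM (no phenol red) + 10% FBS; cpd pin-transferred, titration series; 72 h, 37 degrees C; CellTiter-Glo, luminescence. Data normalized, curve-fit.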
Large screens that a line does not name were inactive; ! = not active in a repeat. An excerpt weighted towards active compounds, which were near 8.2% of everything screened. Calls follow the shape of the dose curve; as a rule, active = well fitted curve in the direction sought with a large enough effect; inconclusive = small, poorly fitted or top-dose-only effect, or another doubt; inactive = no such curve, though single readings can be large; an effect the other way counts as inactive or inconclusive.

COc1ccc(N(C)S(=O)(=O)c2cccc(C(=O)NCC(c3cccs3)N(C)C)c2)cc1 (centres undefined)	none
COc1ccc(CCNC(=O)C2CCCN(S(=O)(=O)N3CC(C)CC(C)C3)C2)cc1OC (centres undefined)	KB-V1 MDR tox inconclusive
COc1ccc(-n2nc3cc(C)c(N)cc3n2)cc1Cl	SW480 rerep 15µM, ELG1 DNA repair inconclusive, MCF10A rerep 3.3µM
CCCCCCCCCCCCCCCC[n+]1ccc(C)c2ccccc21	KB-3-1 tox 3.7µM, KB-V1 MDR tox 13µM (no result: SW480 rerep, ELG1 DNA repair, MCF10A rerep)
Cc1ccc(Nc2nc(NCc3ccco3)nc3nccnc23)cc1	KB-3-1 tox inconclusive (no result: SW480 rerep, ELG1 DNA repair, MCF10A rerep)
O=C(Nc1ccccc1)[C@@H]1CC=C[C@@H]2CCN(Cc3ccc(Cl)c(Cl)c3)C(=O)[C@@H]21	KB-V1 MDR tox 21µM! (no result: ELG1 DNA repair)
CCC(C(=O)NC(C)(C)C)N(C(=O)Cn1nnc(-c2ccccc2F)n1)c1cccc2c1CCCC2 (centres undefined)	KB-V1 MDR tox 1.6µM
CC(C)(C)NC(=O)C(c1ccco1)N(C(=O)Cn1nnc(-c2ccc(F)cc2)n1)c1ccccc1 (centres undefined)	KB-3-1 tox inconclusive, KB-V1 MDR tox 3.66µM (no result: ELG1 DNA repair)
COc1ccc(-c2nc3cccc(C)n3c2NCC2CCCO2)cc1O (centres undefined)	ELG1 DNA repair inconclusive, KB-V1 MDR tox 12µM
Cc1nc2ccc(NS(=O)(=O)c3ccc(F)cc3F)cc2s1	KB-3-1 tox inconclusive, KB-V1 MDR tox 4.11µM
Cc1cccnc1NC(=O)CSc1ncnc2sc(C)c(C)c12	KB-V1 MDR tox 15µM
CC(=O)N1c2ccc3ccccc3c2C(C)CC12CCCCC2 (centres undefined)	MCF10A rerep inconclusive
O=C1NC(=O)c2c(Br)c(Br)c(Br)c(Br)c21	none (no result: ELG1 DNA repair)
Cc1ccc(NC(=O)CSc2nnc3c(n2)[nH]c2ccccc23)cc1	none
COc1ccc(C2C3=C(CC(C)(C)CC3=O)Nc3cc4c(cc32)OCO4)cc1 (centres undefined)	none
CC(C)N1C(=O)S/C(=C/c2ccc(Sc3nc4ccccc4[nH]3)o2)C1=O	SW480 rerep inconclusive, KB-3-1 tox inconclusive, ELG1 DNA repair inconclusive, MCF10A rerep inconclusive, KB-V1 MDR tox 23µM
CCOC(=S)SCC(=O)Nc1nc(C)c(C)s1	KB-3-1 tox inconclusive, MCF10A rerep 18µM
N#Cc1c(NC(=O)CSc2nnc(-c3ccccc3)o2)sc2c1CCCC2	MCF10A rerep 5.8µM
COc1cccc(/C=N/NC(=O)CCn2cnc3ccccc32)c1	SW480 rerep 3.7µM, MCF10A rerep inconclusive
CC(C)(C)NC(=O)C(c1ccccc1)n1c(=O)c(-c2cc3ccccc3[nH]2)nc2ccccc21 (centres undefined)	KB-3-1 tox inconclusive, KB-V1 MDR tox 23µM (no result: SW480 rerep, ELG1 DNA repair, MCF10A rerep)
CC(=O)c1sc2nc(C)cc(C)c2c1N	SW480 rerep inconclusive, MCF10A rerep inconclusive
CS(=O)(=O)c1ccc(C(=O)OCC(=O)N2CCN(CCC3CCCCC3)CC2)cc1[N+](=O)[O-]	KB-3-1 tox 6.51µM, KB-V1 MDR tox 23.1µM (no result: SW480 rerep, ELG1 DNA repair, MCF10A rerep)
CN1CCN(CC(O)COC(c2ccc(Cl)cc2)c2ccc(Cl)cc2)CC1 (centres undefined)	MCF10A rerep 21µM
COc1ccc(-c2cc(-c3ccc(O)cc3)nc(N)c2C#N)cc1OC	KB-3-1 tox inconclusive, MCF10A rerep inconclusive, KB-V1 MDR tox inconclusive
CCc1ccc(C(=O)Cn2ncc(Cl)c(Cl)c2=O)cc1	SW480 rerep 7.3µM, KB-3-1 tox 7.3µM, MCF10A rerep 5.8µM, KB-V1 MDR tox inconclusive
Fc1ccc(N2CCN(c3ncnc4c3nc3n4CCCC3)CC2)cc1	KB-3-1 tox inconclusive (no result: SW480 rerep, ELG1 DNA repair, MCF10A rerep)
O=C(Nc1ccccc1Br)C1CCC(=O)N1Cc1ccccc1Cl (centres undefined)	KB-V1 MDR tox 21µM
COc1ccc(CN2C(=O)C(CC(=O)NC3CCCC3)CC(C(=O)N(C(C)C)C(C)C)=C2C)cc1 (centres undefined)	none (no result: SW480 rerep, ELG1 DNA repair, MCF10A rerep)
CSc1nc2cc(Oc3cccc(Cl)c3Cl)c(Cl)cc2[nH]1	MCF10A rerep 9.2µM (no result: ELG1 DNA repair)
O=C(c1ccccn1)N1N=C2/C(=C/c3ccccc3)CCCC2C1c1ccccc1 (centres undefined)	SW480 rerep inconclusive
Cc1ccc(S(N)(=O)=O)cc1NC(=O)C(c1ccccc1)c1ccccc1	none
COc1ccc2c(c1)c(C(=O)N/N=C/c1ccc(O)c(O)c1)c(C)n2C	none
CCN(Cc1ccc2c(c1)OCCO2)C(=O)CN1C(=O)NC2(CCCCC2)C1=O	KB-V1 MDR tox 18µM
Cc1ccc(-c2noc(CCC(=O)NCCCN3CCN(c4ccc(F)cc4)CC3)n2)cc1	SW480 rerep inconclusive, KB-3-1 tox inconclusive, ELG1 DNA repair inconclusive, KB-V1 MDR tox 13µM
CC(=O)c1ccc(OCCCC(=O)NCCc2ccccc2)cc1	SW480 rerep inconclusive, ELG1 DNA repair inconclusive
CCn1c(=O)n(CC)c2cc(N3CCCC3)c(NC(=O)c3ccccc3OC)cc21	ELG1 DNA repair inconclusive
FC(F)(F)c1cc(-c2ccco2)nc(N2CCN(Cc3ccccc3)CC2)n1	MCF10A rerep 13µM
O=C(C[n+]1ccccc1)N/N=C/c1ccc(Br)cc1	KB-V1 MDR tox inconclusive
C=CCn1c(Cc2cccs2)nnc1SCC(=O)Nc1ccc(OC)c(OC)c1	KB-V1 MDR tox 23µM
Cc1nc2ccc(NC(=O)c3ccc(S(=O)(=O)N4CCOCC4)cc3)cc2s1	ELG1 DNA repair 9.2µM
Cc1nc2c(-c3ccc(F)cc3)c(C)nn2c(C)c1CCC(=O)N1CCC(Cc2ccccc2)CC1	KB-3-1 tox inconclusive, MCF10A rerep 21µM
CCC(CC)C(=O)Nc1cc(-c2cccc(C)c2)nn1-c1ccccc1	none (no result: SW480 rerep, ELG1 DNA repair, MCF10A rerep)

Screening data as filed in PubChem BioAssay.
